CHO-K1 Ca PAM – counter-screen for M1 PAMs: effect in parental CHO-K1 cells; ATP EC20, Fluo-8 calcium fluorescence; 0% at ATP EC20, 100% at ATP max; 360,000 compounds, 0.02% hits; activation, % at 3 µM;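 active = activation above the run cutoff, the mean activation of all test compounds plus 3 SD, cut at about 40% in these data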;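 note: peak over basal fluorescence ratio in a 140 s read after ATP addition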
M1 PAM – human CHRM1 positive allosteric modulation | P11229 | CHO-K1 hM1, Fluo-8 calcium fluorescence, ACh EC20; 0% = ACh EC20, 100% = maximal ACh | activation, % at 3 µM | 360,000 compounds, 0.088% hits | AID 588819; in the data active = activation above about 19%, passing the limit was not always enough
Target sequence (P11229 whole entry, looked up): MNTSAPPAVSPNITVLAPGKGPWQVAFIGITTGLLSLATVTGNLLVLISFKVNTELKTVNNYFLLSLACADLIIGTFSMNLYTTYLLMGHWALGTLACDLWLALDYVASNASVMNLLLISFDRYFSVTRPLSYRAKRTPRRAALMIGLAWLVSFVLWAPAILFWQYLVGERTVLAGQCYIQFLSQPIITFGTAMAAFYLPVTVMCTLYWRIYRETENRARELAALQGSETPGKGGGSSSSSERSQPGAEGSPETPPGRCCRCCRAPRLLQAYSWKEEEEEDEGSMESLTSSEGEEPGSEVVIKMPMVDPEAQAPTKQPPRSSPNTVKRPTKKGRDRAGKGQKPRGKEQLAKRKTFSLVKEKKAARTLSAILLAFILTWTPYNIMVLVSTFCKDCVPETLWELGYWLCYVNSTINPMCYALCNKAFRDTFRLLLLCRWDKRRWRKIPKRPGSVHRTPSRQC
M1 ag parental – counter-screen for M1 agonists: effect in parental CHO-K1 cells; Fluo-8 calcium fluorescence; scaled to maximal ATP response, vehicle zero; activation, % at 3 µM; 360,000 compounds, 0.48% hits; AID 602248; in the data active = activation above about 15%;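 note: untransfected CHO-K1 host cells lacking M1 receptor as counterscreen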
CHO-K1 Ca antag – counter-screen for M1 antagonists: effect in parental CHO-K1 cells | ATP-induced calcium, Fluo-8 fluorescence | inhibition, % at 3 µM | 360,000 compounds, 0.6% hits | AID 602250;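 active = inhibition above a per-plate cutoff, the plate's mean sample inhibition plus 3 SD, cut at about 24% in these data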;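 note: 0% = DMSO plus EC80 ATP and 100% = DMSO alone without ATP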
M1 ag – agonists of human M1 muscarinic receptor | P11229 | CHO-K1 hM1, Fluo-8 calcium fluorescence, agonist mode; 0% DMSO, 100% acetylcholine EC100 | activation, % at 3 µM | 360,000 compounds, 0.33% hits;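 active = activation above the run's mean compound activation plus 3 SD, cut at about 16% in these data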;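 note: peak over basal fluorescence ratio within a 140 s kinetic read after compound addition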
CHRM1 antagonist – blocks human M1 muscarinic receptor. P11229. CHO-K1 hM1, Fluo-8 calcium fluorescence, ACh EC80 antagonist. inhibition, % at 3 µM. 360,000 compounds, 1.3% hits. AID 588852;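 active = percent inhibition above its own plate's cutoff, namely the mean of that plate's compound wells plus 3 SD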;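 note: peak over basal fluorescence ratio during 140 s after agonist addition; 0% = ACh EC80 plus DMSO and 100% = DMSO alone without agonist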
* hit, by the source's call; . = not tested or not shown. This is a sample that favours compounds with a hit; in the whole collection about 2.3% have one here.

SMILES	CHO-K1 Ca PAM	M1 PAM	M1 ag parental	CHO-K1 Ca antag	M1 ag	CHRM1 antagonist
CCc1ccc(OCc2nnc(SCCN3CCOCC3)n2CC)cc1	1.4	-22.6	0.1	2.8	-5.7	63.2*
Cc1ccccc1C(=O)Nc1ccccc1C(=O)N1CCC(C)CC1	3.3	3.4	-0.4	-4.9	-2.4	-2.0
COc1ccc(-c2csc(NC(=O)C3=NN(c4ccccc4)C(=O)CC3)n2)cc1	12.2	-17.9	9.1	10.1	-6.3	24.0*
Cc1c(C(=O)NCc2ccc(F)cc2)sc(=O)n1Cc1ccccc1	-4.8	-1.0	3.5	3.7	2.1	-2.5
COc1ccc(NC(=O)CCc2nnc3ccc(N4CCC(C)CC4)nn23)cc1OC	2.9	2.5	0.0	-11.3	-6.4	-4.6
CCCN(Cc1nnc(-c2cccs2)o1)C(=O)c1cccc(S(=O)(=O)N2CCOCC2)c1	8.4	-0.3	0.7	-10.0	-5.5	1.9
Cc1ccc(C(C(=O)NCc2ccccc2)N(Cc2cccs2)C(=O)c2ccc3c(c2)OCCO3)cc1 (centres undefined)	13.4	-16.7	10.1	13.4	-1.5	32.7*
COc1cccc(N2C(=O)CC(N3CCN(CCN=CC4=C(O)CC(C)(C)CC4=O)CC3)C2=O)c1 (centres undefined)	11.9	-0.6	18.8*	10.4	-4.7	1.0
Cc1cn(CC(=O)N(C)Cc2ccco2)c(=O)[nH]c1=O	2.9	17.3	-0.1	3.1	2.5	-16.6
CN1CCCC(CC2c3ccccc3Sc3ccccc32)C1 (centres undefined)	9.3	-25.1	2.0	1.4	-3.3	98.7*
O=C(NCc1ccncc1)C(=O)NCC1OCCCN1S(=O)(=O)c1cc(F)ccc1F (centres undefined)	-18.4	-1.6	0.5	5.1	-4.0	5.8
CCOC(=O)c1c(-c2ccccc2)csc1NC(=O)/C(C#N)=C/c1ccc(OC)c(OC)c1	20.3	5.9	0.2	-4.8	-4.0	-9.0
Cc1cccc2nnc(-c3ccccc3)n12	26.7	5.5	0.3	-23.2	-5.0	-11.3
Cc1cc(N2CCN(c3cccc(C(F)(F)F)c3)CC2)n2nc(C)nc2n1	7.1	30.9*	-0.1	9.6	-0.9	8.2
CC(=O)N(C)C[C@@H]1Oc2ncc(C#Cc3ccc(F)cc3)cc2C(=O)N([C@@H](C)CO)C[C@H]1C	19.4	10.7	1.0	-16.3	-2.1	-14.2
CCOc1cccc(-c2c(C(=O)N/N=C(\C)c3cccs3)nnn2-c2nonc2N)c1	28.8	3.8	6.4	-17.4	31.5*	-0.3
Cc1ccc(SCC(=O)Nc2ccc(N3CCN(C)CC3)c(F)c2)c(C)c1	20.3	-38.1	2.0	-13.0	-16.0	30.4*
CCOC(=O)c1ccc(NC(=O)c2nc(S(=O)(=O)Cc3ccccc3)ncc2Cl)cc1	-3.9	-3.3	-0.6	16.2	-3.2	8.8
Cc1ccc(S(=O)(=O)n2c(N)nc3ccccc32)cc1	15.9	-27.0	2.3	-19.6	-8.5	98.0*
Cc1ccc(-c2nc(SCC(N)=O)c(C#N)c3c2CCCC3)cc1	-3.4	4.0	-0.1	30.0*	-3.9	-4.3
CSc1ccc(C(=O)C2CCCN(Cc3ccc(N4CCNC4=O)cc3)C2)cc1 (centres undefined)	13.4	-28.4	9.6	7.0	-11.0	96.6*
Cc1[nH]nc(-c2ccc(OCc3cnn(-c4ccccc4)c3)cc2O)c1Oc1ccc(F)cc1	16.5	5.6	0.4	-14.8	-1.4	-8.8
CC1(C)OC(=O)C2=C(C[C@@H](C3CCCC3)O[C@H]2CCc2cccc(Cl)c2)O1	6.7	.	0.1	-13.0	.	.
COc1ccc(S(=O)(=O)N2CCCCC2)cc1NC(=O)CN(Cc1ccco1)Cc1ccco1	-1.9	-20.3	9.8	2.7	7.1	44.0*
COc1ccc(NS(=O)(=O)c2ccc(N3CCCC3)c(N)c2)cc1	-9.0	-26.9	10.4	16.1	-6.2	40.0*
SMILES	CHO-K1 Ca PAM	M1 PAM	M1 ag parental	CHO-K1 Ca antag	M1 ag	CHRM1 antagonist
CCCCOc1ccc(C(=O)NCC(=O)N2CCN(Cc3ccc4c(c3)OCO4)CC2)cc1	-18.7	-15.7	1.8	5.0	-6.2	29.6*
NC(=O)c1ccsc1NC(=O)CSc1ccccc1F	14.8	4.7	5.4	-13.6	4.2	-19.4
Cc1ccccc1-c1cc2c(nn1)-c1ccccc1C2=O	-7.2	2.8	0.1	25.2*	3.0	-23.1
CCOc1cc(OCC)cc(C(=O)N2CCC[C@H]2C(=O)N2CCC[C@H]2C(=O)NCc2cccc(OC)c2)c1	-5.6	.	0.5	-10.4	.	.
CCN1C[C@@H]2[C@@H]3C(=O)N(C)C(=O)[C@@H]3[C@](C)(C1=O)N2C(=O)c1ccc(C)cc1	32.5	13.3	1.9	-25.2	-0.9	-16.9
NC(=O)c1cc2ccc(O)cc2oc1=Nc1ccccc1	-8.3	5.2	1.6	24.3*	9.4	-19.9
O=C(NC1CCCCC1)C(=S)NCCc1ccccc1	8.8	2.6	21.1*	-5.2	-5.8	-8.8
CCOC(=O)c1sc(NC(=O)Nc2ccccc2Cl)cc1C	-1.4	-12.7	12.1	22.0	-1.2	17.8
O=C(Nc1nc2ccccc2[nH]1)C1CC1	-9.6	1.4	-0.3	-4.7	-2.4	5.4
C=CCC1c2cccc(C(=O)OC)c2C(=O)N1c1ccccc1 (centres undefined)	-8.1	0.2	0.0	23.7*	-2.2	10.0
CCOC(=O)C1=C(C)NC(C)=C(C(=O)OCC)C1c1ccncc1	3.3	7.4	-0.2	-9.6	-2.6	-20.0
O=C(c1ccc(=O)oc1)N1CCN(C(c2ccccc2)c2ccccc2)CC1	12.6	-32.8	0.6	-13.1	-12.5	77.1*
CCSc1nnc(NC(=O)C2CSC3(C)CCC(=O)N23)s1 (centres undefined)	9.6	14.6	0.3	-10.2	2.8	-9.3
CCC(=O)Nc1ccc(C(=O)CN2C(=O)NC3(CCOc4ccccc43)C2=O)cc1 (centres undefined)	-22.8	4.3	0.9	10.1	11.3	18.6
Cc1ccc(C)c(C(C)NC(=S)NCc2ccc(F)cc2)c1 (centres undefined)	6.6	-6.6	16.6*	-8.7	10.2	11.2
Cc1ccc2[nH]c(C(=O)N3CCCCC3)cc2c1	8.0	8.6	0.3	-3.4	-4.1	-18.6
CCC[C@@H](CN1CCC[C@H]1CN1C(N)=NC[C@@H]1Cc1ccccc1)N1C[C@@H]([C@H](C)CC)N(CCCC2CCCC2)C1=N	-15.7	-31.1	0.3	1.4	-10.6	81.6*
O=C(COc1ccccc1)Nc1ccc2oc(=O)ccc2c1	-14.8	1.2	1.4	-4.5	-2.7	-1.6
CCOC(=O)c1cc(-c2cccc(O)c2)oc1C	8.6	.	1.4	-9.4	.	.
N#CCCn1cc(C(=O)Nc2cccc(C(=O)O)c2)c(-c2ccc(Cl)cc2)n1	11.7	13.2	3.7	-6.9	0.3	-26.4
Cc1nn(CC(=O)Nc2ccc(Br)cc2F)c(=O)c2cccn12	5.1	12.7	0.0	-2.5	-4.1	-6.1
COC(=O)c1ccc(NC(=O)Nc2ccc(F)c(Cl)c2)cc1	3.3	-18.7	15.4*	17.1	6.8	32.4*
